Screening data: PubChem, Broad Institute
A selection: hits, their analogues and other compounds. The true share with any hit is near 6.8%.
Pf Dd2 inh: blocks growth of Plasmodium falciparum Dd2 parasites. P. falciparum Dd2 growth, SYBR Green, 72 h; stronger effect = lower value. activity change, % at 10 µM. 2.3% of 94,000 active. AID 1159554; in the data active = activity change below about -80%
T cruzi growth: T. cruzi proliferation inhibition. T. cruzi beta-gal in NIH3T3, GalScreen luminescence, 90 h. inhibition, % at 8.34 µM. 5.9% of 77,000 active;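 active = mean inhibition above about 93%, with at least 55% of replicates each passing it, limit read from the data, passing the limit was not always enough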
C diff HTS: blocks growth of Clostridium difficile; Clostridium difficile clinical isolate growth, OD600, 24 h; stronger effect = lower value; growth activity, negative = inhibition, % at 16 µg/mL (by protocol); 0.25% of 86,000 active; AID 1259249;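 active = mean growth activity at or below -80% and every replicate also at or below -80%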
Large screens that a line does not name were inactive; ! = a repeat was not active.

C[C@H]1CCCCO[C@@H](CN(C)C(=O)Nc2ccc3c(c2)OCO3)[C@@H](C)CN([C@@H](C)CO)C(=O)c2cc(NC(=O)Nc3ccc(C(F)(F)F)cc3)ccc2O1	none
CO[C@H](CN(C)S(=O)(=O)c1ccc(Cl)cc1)[C@@H](C)CN([C@@H](C)CO)S(=O)(=O)c1cccc(Cl)c1	none (no result: C diff HTS)
C[C@@H]1CCCCO[C@H](CN(C)C(=O)Nc2ccc3c(c2)OCO3)[C@H](C)CN([C@H](C)CO)C(=O)c2cc(NC(=O)NC3CCCCC3)ccc2O1	Pf Dd2 inh -82
Cn1cnc(S(=O)(=O)N2CCCCN3[C@H](CO)[C@@H](c4ccc(-c5cccc(F)c5)cc4)[C@H]3C2)c1	none
C[C@@H]1CCCCO[C@H](CN(C)S(=O)(=O)c2ccc(Cl)cc2)[C@H](C)CN([C@@H](C)CO)C(=O)c2cc(NC(=O)c3ccccc3)ccc2O1	none
C[C@H]1CN([C@@H](C)CO)C(=O)c2c(c3ccccc3n2C)-c2ccccc2CO[C@H]1CN(C)Cc1ccc(Cl)c(Cl)c1	none (no result: T cruzi growth)
C[C@@H]1CCCCO[C@H](CN(C)C(=O)Nc2ccc3c(c2)OCO3)[C@H](C)CN([C@H](C)CO)C(=O)c2cc(NC(=O)Nc3ccc(C(F)(F)F)cc3)ccc2O1	Pf Dd2 inh -89
C[C@@H]1CN([C@H](C)CO)C(=O)c2cc(NC(=O)Nc3ccc(C(F)(F)F)cc3)ccc2O[C@@H](C)CCCCO[C@H]1CN(C)C	none
C[C@@H]1CCCCO[C@@H](CN(C)Cc2ccc(C(=O)Nc3ccccc3N)cc2)[C@@H](C)CN([C@H](C)CO)C(=O)c2cc(NC(=O)CCC(F)(F)F)ccc2O1	Pf Dd2 inh -92 (no result: T cruzi growth)
Cc1noc(C)c1NC(=O)Nc1ccc2c(c1)C(=O)N([C@@H](C)CO)C[C@H](C)[C@H](CN(C)CC1CC1)O2	none
C[C@@H]1CN([C@@H](C)CO)S(=O)(=O)c2ccc(C#Cc3ccc(F)cc3)cc2O[C@@H]1CN(C)C(=O)NC1CCCCC1	none
COc1cccc(S(=O)(=O)N(C)C[C@H]2OCc3ccccc3-c3c(n(C)c4ccccc34)C(=O)N([C@@H](C)CO)C[C@@H]2C)c1	Pf Dd2 inh -83
Cc1ccccc1S(=O)(=O)N1CC[C@H]2[C@H](CO)Nc3ccc(-c4ccccc4)cc3[C@H]21	none
O=C(Cc1ccccn1)N[C@H]1C=C[C@H](CC(=O)N2CCCCC2)O[C@H]1CO	none
C[C@H](CO)N1C[C@H](C)[C@@H](CN(C)C(=O)Nc2ccc3c(c2)OCO3)OCCCC[C@H](C)Oc2ccc(NS(=O)(=O)c3ccc(Cl)cc3)cc2C1=O	none
COc1cccc(C#Cc2cnc3c(c2)C(=O)N([C@H](C)CO)C[C@H](C)[C@@H](CN(C)C(=O)C2CC2)O3)c1	none (no result: C diff HTS)
C[C@H]1CCCCO[C@@H](CN(C)Cc2ccc3c(c2)OCO3)[C@@H](C)CN([C@@H](C)CO)C(=O)c2cc(N(C)C)ccc2O1	none
C[C@H]1CN([C@@H](C)CO)C(=O)c2cc(C#Cc3cccc(F)c3)cnc2O[C@H]1CN(C)C(=O)C1CC1	none
C[C@H]1CN([C@@H](C)CO)C(=O)c2cccc(NC(=O)C3CCOCC3)c2O[C@@H]1CN(C)Cc1ccncc1	none
C[C@@H]1CN([C@@H](C)CO)C(=O)c2cccc(NC(=O)Nc3ccc(C(F)(F)F)cc3)c2O[C@H]1CN(C)Cc1ccc(C(=O)Nc2ccccc2N)cc1	Pf Dd2 inh -85 (no result: T cruzi growth)
COc1ccc(NC(=O)Nc2cccc3c2O[C@H](CN(C)Cc2ccc(-c4ccccc4)cc2)[C@@H](C)CN([C@@H](C)CO)C3=O)cc1	Pf Dd2 inh -86 (no result: T cruzi growth)
C[C@@H]1CN([C@H](C)CO)C(=O)c2cc(NC(=O)Nc3ccccc3)ccc2O[C@@H]1CN(C)Cc1ccc(C(F)(F)F)cc1	none
Cc1ccc(S(=O)(=O)N(C)C[C@H]2OCc3ccccc3-c3c(n(C)c4ccccc34)C(=O)N([C@H](C)CO)C[C@H]2C)cc1	none (no result: C diff HTS)
CCC(=O)N1CC2(C1)CN(S(C)(=O)=O)[C@@H](CO)c1[nH]c3cc(OC)ccc3c12	none (no result: T cruzi growth)
C[C@@H]1CN([C@H](C)CO)C(=O)c2cccc(NS(=O)(=O)c3cccs3)c2O[C@@H]1CN(C)CC1CCCCC1	none
C[C@@H]1CN([C@H](C)CO)C(=O)c2cc(NC(=O)Nc3cccc4ccccc34)ccc2O[C@@H](C)CCCCO[C@@H]1CN(C)CC1CCCCC1	Pf Dd2 inh -88
C/C=C/c1ccc([C@@H]2[C@H](CO)N(C(C)=O)[C@H]2CNC(=O)c2ccccc2)cc1	none
C[C@@H]1CCCCO[C@H](CN(C)C(=O)Nc2ccc(C(F)(F)F)cc2)[C@@H](C)CN([C@H](C)CO)C(=O)c2cc(NC(=O)Nc3ccc4c(c3)OCO4)ccc2O1	T cruzi growth 107
COCC(=O)N1[C@H](C(=O)Nc2ccccc2)[C@@H](CO)[C@@H]2Cn3c(ccc(-c4cccnc4)c3=O)[C@@H]21	none (no result: Pf Dd2 inh)
CCCN(C)C[C@@H]1OCCCC[C@H](C)Oc2ccc(NC(=O)Nc3ccc4c(c3)OCO4)cc2C(=O)N([C@H](C)CO)C[C@@H]1C	Pf Dd2 inh -88
C[C@H](CO)N1C[C@H](C)[C@H](CN(C)S(=O)(=O)c2ccc(F)cc2)OCCCC[C@H](C)Oc2ccc(NC(=O)NC3CCCCC3)cc2C1=O	none
C[C@H]1CN([C@@H](C)CO)C(=O)CCCn2cc(nn2)CO[C@@H]1CN(C)C(=O)Nc1ccc(N2CCCCC2)cc1	Pf Dd2 inh -88.9!
C[C@@H](O)C#Cc1ccc2c(c1)O[C@H](CN(C)Cc1ccncc1)[C@@H](C)CN([C@@H](C)CO)S2(=O)=O	none
CCC(=O)N1CCC2(CC1)CN(Cc1cc(F)ccc1F)[C@H](CO)c1[nH]c3cc(OC)ccc3c12	Pf Dd2 inh -87 (no result: T cruzi growth)
COc1ccccc1-c1ccc2c(c1)O[C@H](CN(C)Cc1ccc3c(c1)OCO3)[C@H](C)CN([C@@H](C)CO)S2(=O)=O	none (no result: T cruzi growth)
COc1ccc2c3c([nH]c2c1)[C@H](CO)N(Cc1ccccc1)CC31CCN(CC2CC2)CC1	Pf Dd2 inh -93 (no result: T cruzi growth)
C[C@@H]1CN([C@@H](C)CO)C(=O)Cc2cc(NC(=O)Nc3ccc(F)cc3)ccc2O[C@H]1CN(C)Cc1ccccc1	Pf Dd2 inh -85
Cc1noc(C)c1S(=O)(=O)Nc1ccc2c(c1)C(=O)N([C@H](C)CO)C[C@@H](C)[C@@H](CN(C)C(=O)NC1CCCCC1)OCCCC[C@@H](C)O2	Pf Dd2 inh -83.9
COc1ccc(S(=O)(=O)N[C@H]2CC[C@@H](CCn3cc(-c4cccc(F)c4)nn3)O[C@H]2CO)cc1	none
O=C(Nc1ccccc1)[C@H]1[C@H](CO)[C@H]2Cn3c(cccc3=O)[C@H]2N1C(=O)C1CCCC1	none (no result: Pf Dd2 inh)
CN(C)c1ccc2c(c1)[C@H]1C[C@H](CC(=O)NCc3ccccc3)O[C@H](CO)[C@H]1O2	none (no result: C diff HTS)
C[C@@H]1CN([C@@H](C)CO)C(=O)c2cccc(NC(=O)Nc3ccc(F)cc3)c2O[C@@H]1CN(C)Cc1ccc(-c2ccccc2)cc1	C diff HTS -93
N#C[C@@H]1[C@H](c2ccc(C3=CCCCC3)cc2)[C@H](CO)N1S(=O)(=O)c1ccccc1	none
CCCN(C)C[C@H]1OCCCC[C@H](C)Oc2ccc(NC(=O)CCCN(C)C)cc2C(=O)N([C@H](C)CO)C[C@@H]1C	none
CO[C@H]1CC[C@@H]2CCN(C)C(=O)C[C@@H](c3ccccc3)CN(C)C(=O)c3cc(C#N)ccc3OC[C@H]1O2	none (no result: Pf Dd2 inh)
C[C@H](CO)N1C[C@H](C)[C@@H](CN(C)C(=O)Nc2cccc(Cl)c2Cl)OCc2ccccc2-c2ccccc2C1=O	Pf Dd2 inh -84 (no result: T cruzi growth)
